cytoskel mod: modifiers of F-actin cytoskeleton organization, primary screen, imaging, HUVEC, phalloidin staining, high-content imaging. AID 836, 2007. hit rate 0.18% among 91,000. inhibition, % at 2 µM. HUVEC TNFa F-actin phalloidin imaging;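 active means inhibition above the batch mean plus 3 SD and confirmed as a hit by visual image inspection, cut at about 30% in these data, passing the limit was not always enough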
CYP2C19 inh: blockers of cytochrome P450 2C19 activity – biochemical, luminescence, ADME assay, primary screen. P33261. CYP2C19 Supersomes, luciferin-H EGE luminescence, 30 min. inhibition, % at 5 µM. hit rate 21% among 96,000;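 active means CYP2C19 inhibition above a set limit at 5 µM in the primary screen, cut at about 50% in these data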;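 further: plate controls were negative control wells for no effect and 2.5 mM tranylcypromine positive control for full effect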
CYP2C9 inh: blockers of cytochrome P450 2C9 activity – biochemical, luminescence, ADME assay, primary screen; P11712; inhibition, % at 5 µM; hit rate 20% among 96,000; CYP2C9 Supersomes, luciferin-H conversion;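 active means blocking of liver enzyme CYP2C9 beyond about 50% at 5 µM, limit read from the data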
Target sequence (P11712 whole entry, looked up): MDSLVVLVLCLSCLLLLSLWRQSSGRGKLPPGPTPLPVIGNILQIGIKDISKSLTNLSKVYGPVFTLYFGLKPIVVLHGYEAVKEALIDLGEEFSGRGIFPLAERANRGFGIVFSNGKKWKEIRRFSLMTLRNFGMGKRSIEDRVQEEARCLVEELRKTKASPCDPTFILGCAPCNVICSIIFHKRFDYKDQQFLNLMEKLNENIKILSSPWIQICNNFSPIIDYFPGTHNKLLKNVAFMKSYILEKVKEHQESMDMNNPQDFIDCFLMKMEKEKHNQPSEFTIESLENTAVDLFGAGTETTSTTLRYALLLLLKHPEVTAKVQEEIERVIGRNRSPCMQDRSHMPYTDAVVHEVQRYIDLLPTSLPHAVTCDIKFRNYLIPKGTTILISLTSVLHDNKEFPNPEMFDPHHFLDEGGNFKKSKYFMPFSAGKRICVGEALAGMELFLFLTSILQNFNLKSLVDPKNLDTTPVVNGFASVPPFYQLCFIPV
E-sel TNF inh: E-selectin induction blockers in HUVEC – imaging, immunofluorescence, high content, primary screen | HUVEC TNFa-induced E-selectin immunofluorescence | inhibition, % at 2 µM | hit rate 0.71% among 120,000;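 active means inhibition above the batch mean plus 3 SD, and confirmed as a hit on visual image review, cut at about 43% in these data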;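 further: 0% = TNF-stimulated DMSO wells and 100% = unstimulated control wells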
CYP2C19 act: human CYP2C19 activators, primary screen, biochemical, luminescence | 96,000 tested, under 10 active | activation factor at 5 µM | Cytochrome P450 2C19 (Homo sapiens), P33261 | recombinant CYP2C19, luciferin-H EGE luminescence; hits give high values; 0 = fully inhibited enzyme, 1 = untreated enzyme;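 active means activation factor of at least 2 at 5 µM in the primary screen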;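 further: 0 = wells with 2.5 mM tranylcypromine and 1 = vehicle-only wells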
CYP2C9 activ: human CYP2C9 activators, primary screen, biochemical, luminescence; Cytochrome P450 2C9 (Homo sapiens), P11712; activation factor at 5 µM; recombinant CYP2C9, luciferin-H conversion; hits give high values; factor 1 = untreated enzyme, 0 = blocked; hit rate 1.4% among 96,000;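 active means activation factor of 2 or more for CYP2C9 at a 5 µM dose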;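 further: 0 = sulfaphenazole-blocked wells and 1 = vehicle-only wells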
* hit, by the source's call; · = not tested or not shown. Shown are actives, neighbours in structure and some others; about 22% of the full set was active somewhere.

SMILES	cytoskel mod	CYP2C19 inh	CYP2C9 inh	E-sel TNF inh	CYP2C19 act	CYP2C9 activ
COc1ccc(S(=O)(=O)N2CCCC(C(=O)Nc3ccc4c(c3)OCCO4)C2)cc1 (stereo not given)	·	·	·	-13	·	·
Cc1nn(CC(=O)NCc2ccc(C(=O)O)cc2)c(C)c1[N+](=O)[O-]	·	·	·	30	·	·
O=C(c1ccco1)N1CCN(C(c2cccs2)c2sc3ncnn3c2O)CC1 (stereo not given)	0	52*	44	·	0.5	0.6
O=S(=O)(Nc1nccs1)c1ccc(Br)cc1	·	·	·	-16	·	·
CCCCn1c(SCC(=O)Nc2cccc(OC)c2)nc2ccc(N3CCOCC3)cc2c1=O	·	83*	96*	-32	0.2	0
COc1cccc(-c2nnc3sc(-c4ccccc4)nn23)c1	·	12	0	-38	0.9	1
Cc1ccc(OCC(=O)N2CCCc3ccccc32)cc1	-6	·	·	0	·	·
Cc1ccc(-c2cc(C)nc3nc(N)nn23)cc1	0	1	-23	-15	1	1.2
Cc1oc2c(c1C(=O)NC(Cc1c[nH]c3ccccc13)C(=O)O)CCCC2 (stereo not given)	1	43	80*	·	0.6	0.2
CCOC(=O)CNc1c(-c2ccc(F)cc2)nc2cnccn12	·	60*	38	-43	0.4	0.6
Brc1ccc(C2=Nn3c(nnc3-c3ccncc3)SC2)cc1	-2	·	·	-10	·	·
CC(=O)Nc1cc(C(=O)OCC(=O)c2ccc(C)cc2)ccc1C	·	·	·	11	·	·
N#C/C(C(=O)Oc1ccccc1)=C1\C=CC=CN1	23	11	19	·	0.9	0.8
COCCNC(=O)Cn1nc(C(F)(F)F)c(Br)c1C	·	35	52*	-8	0.6	0.5
Cc1ccc(CC(=O)N2CCC(c3nc4c(nnn4Cc4ccccc4)c(=O)[nH]3)CC2)cc1	·	·	·	1	·	·
O=S1(=O)N=C(Nc2nc3c(s2)CCCC3)c2ccccc21	2	·	·	18	·	·
Cc1ccc(S(=O)(=O)/N=C(/NC(=S)Nc2cccc(C)c2)c2ccccc2)cc1	-14	20	40	-6	0.8	0.6
CCOC(=O)NC1C=CS(=O)(=O)C1 (stereo not given)	-7	-1	1	4	1	1
COc1ccccc1OCC(=O)NCc1cccs1	-7	59*	9	·	0.4	0.9
COC(=O)c1cc(CN2CCN(c3ccccc3C)CC2)ccc1O	·	41	51*	4	0.6	0.5
CC(C)Cn1cc(C(=O)NC2CCN(Cc3ccccc3)CC2)c2c3ccccc3n(C)c2c1=O	-14	57*	19	·	0.4	0.8
Cc1ccccc1CNC(=O)c1ccccc1	4	57*	11	4	0.4	0.9
COCc1nc(-c2cc(OC)c(OC)c(OC)c2)no1	·	48	51*	-41	0.5	0.5
Clc1ccccc1Cn1nnc2c(NCC3CC3)ncnc21	-48	51*	-239	-10	0.5	3.4*
O=C1C=C(c2ccccc2)C(O)(c2ccccc2)C1 (stereo not given)	2	22	10	61*	0.8	0.9
SMILES	cytoskel mod	CYP2C19 inh	CYP2C9 inh	E-sel TNF inh	CYP2C19 act	CYP2C9 activ
COc1cccc(/C=N/NC(=O)c2csc(-n3nc(C)cc3C(F)(F)F)n2)c1	-23	26	12	·	0.7	0.9
CN(c1ccccc1C(=O)NCc1ccccn1)S(C)(=O)=O	10	-4	2	-9	1	1
O=C(CSCC(=O)OCn1nnc2ccccc2c1=O)Nc1ccc(Cl)cc1	15	25	26	22	0.8	0.7
Cc1noc(C)c1S(=O)(=O)N1CCCC(C(=O)N2CCc3ccccc3C2)C1 (stereo not given)	0	74*	47	2	0.3	0.5
O=[N+]([O-])c1ccc(Cl)c(S(=O)(=O)NCC2CCCO2)c1 (stereo not given)	·	·	·	16	·	·
Cc1occc1C(=O)N1CCN(C(c2ccccc2)c2ccccc2)CC1	9	35	53*	-5	0.7	0.5
O=C(c1ccco1)N1CCN(C(=O)C(Sc2ccccc2)c2ccccc2)CC1 (stereo not given)	-1	78*	83*	-12	0.2	0.2
COc1ccc(/C=c2/sc3n(c2=O)NC2(c4ccccc4)N(C)C(=O)N(C)C2(c2ccccc2)N=3)cc1 (stereo not given)	8	40	60*	14	0.6	0.4
O=C(N1CCOCC1)N1CCCC(c2nc(-c3cccs3)no2)C1 (stereo not given)	-26	21	-18	6	0.8	1.2
O=C(CN1CCCCCC1)Nc1ccc(F)c(F)c1F	-15	72*	8	-5	0.3	0.9
O=C(Cn1cnc2ccccc21)OCC(=O)N1CCCc2ccccc21	·	14	11	-62	0.9	0.9
Cc1cc(C)cc(OCc2nc3ncc(Br)cc3[nH]2)c1	-6	·	·	-6	·	·
COc1ccc2[nH]cc(CCN=C3SCC(=O)N3C)c2c1	6	79*	40	·	0.2	0.6
Cc1sc2nc(CSCC(=O)Nc3ccccc3C#N)[nH]c(=O)c2c1C	·	·	·	42	·	·
CCn1c(SCc2nc3ccccc3[nH]2)nnc1-c1ccncc1	7	93*	20	-1	0.1	0.8
COC(=O)CCn1nnc(-c2cccs2)n1	1	78*	-2	-4	0.2	1
C=CCNc1nc(C2(C)CC3(CC(C)(C)OC3=O)C(=O)O2)cs1 (stereo not given)	20	79*	-23	·	0.2	1.2
CCOC(=O)N1CCN(C(=S)Nc2cccc(C)c2)CC1	-10	34	-6	13	0.7	1.1
Nc1ccc2nc(CCCCCCCCc3nc4ccc(N)cc4[nH]3)[nH]c2c1	·	·	·	-63	·	·
Clc1cc(Br)ccc1OCCOCCN1CCOCC1	7	81*	-2	·	0.2	1
CCN(Cc1ccccc1)C(=O)Cn1cc2c(n1)CCCC2	·	23	1	-16	0.8	1
CCCS(=O)(=O)N1CCN(C(=O)COc2ccccc2)CC1	-4	59*	15	7	0.4	0.8
Cc1ccccc1OCCNc1cc(N2CCNCC2)ccc1[N+](=O)[O-]	·	·	·	-10	·	·
O=C(NCCOc1ccccc1)C(c1ccccc1)c1ccccc1	11	12	21	5	0.9	0.8
O=C(NC1CCCC1)C(c1ccsc1)N(C(=O)Cc1cccs1)c1ccc(F)cc1 (stereo not given)	27	14	5	·	0.9	0.9
CCCc1sc(N)nc1-c1ccc(Cl)cc1	·	·	·	0	·	·
